Activity calls are given as the source filed them.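 The calls were made as follows, unless noted: active = compounds lowering colon cancer cell viability after pretreatment blocking the GSK3B kinase; inactive = the rest.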

Assay [1] is described as follows: Wnt pathway potentiators raising nuclear beta-catenin – imaging, WNT3A-conditioned medium, mouse C2C12, NPC library, primary screen (AID 1117326; in the data active = nuclear beta-catenin stimulation mostly above about 4.2%, no sharp cut-off; inactive = mostly below about 10%; also: reference of the scale not given here). The following applies: stronger effect = higher value.
Assay [2] is described as follows: stimulators of insulin release from INS-1E, primary screen, cell-based, 5 mM glucose, NPC library (AID 1117329;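 active = compound raises insulin release from rat beta cells at 5 mM glucose, no numeric limit stated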; also: reference of the scale not given here). As to conditions: rat INS-1E insulin secretion, at 10 µM, stronger effect = higher value.
A short description of assay [3]: growth inhibition of GSK3B-pretreated HCT116 cells – cell-based, CellTiter-Glo, 0.2 to 20 µM (AID 1117336). As to conditions: HCT116 viability after GSK3B inhibitor, at 20 µM, stronger effect = higher value. (Cellular ATP, detected with luciferase, serves as a proxy for viable cell number.)
The nature of assay [4]: inhibition of endothelial tube formation, primary screen, imaging, VEGF stimulated, CD31 staining, tube area, NPC library (AID 1117340;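 active = compound that reduces growth-factor-driven endothelial tube area in a mixed cell culture, no cutoff stated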). The following applies: VEGF-stimulated ADSC/ECFC co-culture, at 10 µM, stronger effect = higher value.
Assay [5] can be described thus: GLP1 release stimulators, primary, NCI-H716, NPC library (AID 1117341;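 active = compound raises GLP1 secretion from the human gut endocrine cells, with no numeric limit stated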; also: reference of the scale not given here). The following applies: NCI-H716 cells, at 10 µM, stronger effect = higher value.
Assay [6] in a line: HCT116 colon cancer cell growth inhibition, primary screen, CellTiter-Glo luminescence, NPC library (AID 1117342;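 active = compounds that lower survival of HCT116 colon cancer cells in the luminescence readout, no numeric limit stated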). The following applies: at 20 µM (top of the series).
Assay [7] can be described thus: reduced SW480 viability measured with CellTiter-Glo, NPC library, primary (AID 1117343;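 active = compounds that lower viability of the colon cancer cells in the luminescence readout, with no numeric limit stated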). The following applies: CellTiter-Glo luminescence; at 20 µM (top of the series).
Assay [8] is described as follows: NPC library primary testing for decreased DLD-1 cell viability via CellTiter-Glo (AID 1117346;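 active = compounds that lower survival of DLD-1 colon cancer cells in the luminescence readout, no cutoff given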). The following applies: DLD-1 viability, CellTiter-Glo luminescence; at 20 µM (top of the series).

As to `CCOC(=O)[C@@H](N)CS`, the nuclear beta-catenin stimulation is -2% (inactive) in assay [1] (at 10 µM) and -1% in assay [1] (stimulation, at 2 µM). Also, the insulin secretion stimulation in assay [2] is 2.3% (inactive). Besides, in assay [3], the viability decrease was -17.1% (inactive). The tube area decrease in assay [4] was 2.3% (inactive). Moreover, the GLP1 secretion stimulation in assay [5] was 21% (active). Besides, the inhibition of viability in assay [6] was -5.6% (inactive). The values for the viability decrease (inhibition) in assay [7] and in assay [8] were 34.7% (inactive) and 4.2% (inactive), respectively.

With `Cc1cc(O)c(Cl)c(C)c1Cl`, the nuclear beta-catenin stimulation in assay [1] (at 10 µM) was 0.8% (inactive); in assay [1] (stimulation, at 2 µM), -0.1%. Moreover, the insulin secretion stimulation in assay [2] was -1.8% (inactive). The viability decrease in assay [3] was -24.1% (inactive). For the same molecule, the tube area decrease in assay [4] is 7.2% (inactive). Further, in assay [5], the GLP1 secretion stimulation is -2% (inactive). Moreover, the inhibition of viability in assay [6] was -6.7% (inactive). In addition, the values for the viability decrease (inhibition) in assay [7] and in assay [8] were -0.8% (inactive) and -12.3% (inactive), respectively.

In the case of `Cc1cccc(C)c1NC(=O)CN1CCCCCC1`, the nuclear beta-catenin stimulation in assay [1] (at 10 µM) is -2% (inactive); in assay [1] (stimulation, at 2 µM), 0.1%. Further, the insulin secretion stimulation in assay [2] is 1.9% (inactive). Further, the viability decrease in assay [3] is -6.6% (inactive). Further, the tube area decrease in assay [4] was -7.7% (inactive). Besides, the GLP1 secretion stimulation in assay [5] is -1% (inactive). The inhibition of viability in assay [6] is -16.3% (inactive). Further, the results for the viability decrease (inhibition) in assay [7] and in assay [8] were 23.3% (inactive) and -8.2% (inactive), respectively.

As for `CC(C)CCC[C@@H](C)[C@H]1CC[C@H]2[C@@H]3CC[C@H]4C[C@@H](O)CC[C@]4(C)[C@@H]3CC[C@]12C`, the nuclear beta-catenin stimulation was 0% (inactive) in assay [1] (at 10 µM) and 0.5% in assay [1] (stimulation, at 2 µM). The insulin secretion stimulation in assay [2] is 1.1% (inactive). The viability decrease in assay [3] is 1.6% (inactive). Besides, the tube area decrease in assay [4] was -1.6% (inactive). Further, the GLP1 secretion stimulation in assay [5] was -1.9% (inactive). In addition, the inhibition of viability in assay [6] is -2.8% (inactive). The viability decrease (inhibition) is -7.2% (inactive) in assay [7] and -8.7% (inactive) in assay [8].

As to `O=C(Nc1ccc(Br)cc1)c1cc(Br)c(Br)s1`, the nuclear beta-catenin stimulation was 24.1% (inactive) in assay [1] (at 10 µM) and -0.1% in assay [1] (stimulation, at 2 µM). Moreover, the insulin secretion stimulation in assay [2] is 3.5% (inactive). Besides, in assay [3], the viability decrease is 99.8% (active). In addition, the tube area decrease in assay [4] is 108% (active). Also, the GLP1 secretion stimulation in assay [5] was -2% (inactive). Further, in assay [6], the inhibition of viability was 99.7% (active). In addition, the viability decrease (inhibition) in assay [7] and in assay [8] was 102% (active) throughout.

Turning to `O=C(O)c1ccccc1NCCc1ccccc1`, the nuclear beta-catenin stimulation is 1.2% (inactive) in assay [1] (at 10 µM) and 2.5% in assay [1] (stimulation, at 2 µM). Also, in assay [2], the insulin secretion stimulation was 0.15% (inactive). Also, the viability decrease in assay [3] is 42.9% (inactive). Further, in assay [4], the tube area decrease was 22.2% (inactive). Moreover, in assay [5], the GLP1 secretion stimulation was 1.4% (inactive). Also, the inhibition of viability in assay [6] was 26.7% (inactive). Besides, the viability decrease (inhibition) in assay [7] is 50.6% (active); in assay [8], -1.8% (inactive).

`CC(=O)OC[C@H]1O[C@@](COC(C)=O)(O[C@H]2O[C@H](COC(C)=O)[C@@H](OC(C)=O)[C@H](OC(C)=O)[C@H]2OC(C)=O)[C@@H](OC(C)=O)[C@@H]1OC(C)=O`: the nuclear beta-catenin stimulation in assay [1] (at 10 µM) was 0.3% (inactive); in assay [1] (stimulation, at 2 µM), -0.8%. Besides, the insulin secretion stimulation in assay [2] was -0.2% (inactive). The viability decrease in assay [3] was -1% (inactive). The tube area decrease in assay [4] is 0.8% (inactive). For the same molecule, the GLP1 secretion stimulation in assay [5] is -0.5% (inactive). The inhibition of viability in assay [6] was 3.93% (inactive). Moreover, the viability decrease (inhibition) is 16.6% (inactive) in assay [7] and -8% (inactive) in assay [8].

As for `O=C(O)CC(O)C(=O)O` (centres undefined), the nuclear beta-catenin stimulation is 6% (inactive) in assay [1] (at 10 µM) and 0% in assay [1] (stimulation, at 2 µM). In assay [2], the insulin secretion stimulation is -0.5% (inactive). Besides, the viability decrease in assay [3] is -6% (inactive). Besides, the tube area decrease in assay [4] is 1.8% (inactive). For the same molecule, the GLP1 secretion stimulation in assay [5] was 1.3% (inactive). Besides, in assay [6], the inhibition of viability is -8.5% (inactive). Moreover, the values for the viability decrease (inhibition) in assay [7] and in assay [8] were 13.3% (inactive) and -7.65% (inactive), respectively.

`C[C@H](N)C(=O)N[C@@H](C)C(=O)NC1[C@H]2CN(c3nc4c(cc3F)c(=O)c(C(=O)O)cn4-c3ccc(F)cc3F)C[C@@H]12` (some centres undefined): the nuclear beta-catenin stimulation in assay [1] (at 10 µM) is 0.2% (inactive); in assay [1] (stimulation, at 2 µM), -2.1%. In addition, in assay [2], the insulin secretion stimulation was 3.4% (inactive). Further, the viability decrease in assay [3] is 80.7% (active). Moreover, the tube area decrease in assay [4] was 1.8% (inactive). Further, the GLP1 secretion stimulation in assay [5] was 0.7% (inactive). In assay [6], the inhibition of viability is 27.2% (inactive). Moreover, the viability decrease (inhibition) in assay [7] was 2.9% (inactive); in assay [8] it was -9.3% (inactive).

Take `CC(=O)O[C@H]1CC[C@@]2(C)C(=CC[C@@H]3[C@@H]2CC[C@]2(C)C(C(C)=O)=CC[C@@H]32)C1`: the nuclear beta-catenin stimulation was 3.7% (inactive) in assay [1] (at 10 µM) and 0.6% in assay [1] (stimulation, at 2 µM). Further, the insulin secretion stimulation in assay [2] was 0.2% (inactive). Also, the viability decrease in assay [3] was 48% (inactive). The tube area decrease in assay [4] was 9.9% (inactive). Further, the GLP1 secretion stimulation in assay [5] was -2% (inactive). Besides, in assay [6], the inhibition of viability is 25.8% (inactive). Further, the viability decrease (inhibition) in assay [7] was 60.1% (active); in assay [8], 14.9% (inactive).

As to `CCOC(=O)Cn1cccc1-c1nc(-c2ccc(OC)cc2)c(-c2ccc(OC)cc2)s1`, the nuclear beta-catenin stimulation in assay [1] (at 10 µM) is -0.6% (inactive); in assay [1] (stimulation, at 2 µM), -1.4%. The insulin secretion stimulation in assay [2] was 1.9% (inactive). The viability decrease in assay [3] is 35.5% (inactive). In addition, the tube area decrease in assay [4] was 6.7% (inactive). For the same molecule, in assay [5], the GLP1 secretion stimulation was -0.1% (inactive). For the same molecule, the inhibition of viability in assay [6] was 46% (inactive). Besides, the figures for the viability decrease (inhibition) in assay [7] and in assay [8] were 88.2% (active) and 77.5% (active), respectively.

On to `COc1cc(NS(=O)(=O)c2ccc(N)cc2)nc(C)n1`, for which the nuclear beta-catenin stimulation is 1.1% (inactive) in assay [1] (at 10 µM) and 10.1% in assay [1] (stimulation, at 2 µM). Further, the insulin secretion stimulation in assay [2] was 2.8% (inactive). In addition, the viability decrease in assay [3] is -0.6% (inactive). The tube area decrease in assay [4] was -13% (inactive). Further, in assay [5], the GLP1 secretion stimulation was 1% (inactive). Moreover, the inhibition of viability in assay [6] is -4.3% (inactive). The values for the viability decrease (inhibition) in assay [7] and in assay [8] were -9% (inactive) and 6.1% (inactive), respectively.

Consider `COc1ccccc1N1CCN(CC(O)COc2cc(OC)c(OC)c(OC)c2)CC1` (centres undefined), for which the nuclear beta-catenin stimulation in assay [1] (at 10 µM) was 0.2% (inactive); in assay [1] (stimulation, at 2 µM), 0.4%. Further, in assay [2], the insulin secretion stimulation was 1.5% (inactive). For the same molecule, in assay [3], the viability decrease is 16.1% (inactive). The tube area decrease in assay [4] was 56.8% (active). The GLP1 secretion stimulation in assay [5] was 4.5% (inactive). The inhibition of viability in assay [6] was 20.9% (inactive). Also, the viability decrease (inhibition) was -2.1% (inactive) in assay [7] and 8.5% (inactive) in assay [8].

Take `Cc1onc(-c2c(F)cccc2Cl)c1C(=O)Cl`: the nuclear beta-catenin stimulation in assay [1] (at 10 µM) is -0.1% (inactive); in assay [1] (stimulation, at 2 µM) it was 0.5%. The insulin secretion stimulation in assay [2] was 1.1% (inactive). Further, the viability decrease in assay [3] was -3.1% (inactive). Besides, in assay [4], the tube area decrease is -12.5% (inactive). In addition, the GLP1 secretion stimulation in assay [5] is -1.4% (inactive). Moreover, the inhibition of viability in assay [6] was 0.4% (inactive). In addition, the figures for the viability decrease (inhibition) in assay [7] and in assay [8] were -2.6% (inactive) and 2.8% (inactive), respectively.

As for `N[C@@H](CSSC[C@H](N)C(=O)O)C(=O)O`, the nuclear beta-catenin stimulation in assay [1] (at 10 µM) was 1.1% (inactive); in assay [1] (stimulation, at 2 µM), 3.2%. Besides, the insulin secretion stimulation in assay [2] was -2.2% (inactive). Further, the viability decrease in assay [3] was 0.8% (inactive). For the same molecule, the tube area decrease in assay [4] was -4% (inactive). Further, the GLP1 secretion stimulation in assay [5] is 3.6% (inactive). Moreover, the inhibition of viability in assay [6] is -21.6% (inactive). Besides, the results for the viability decrease (inhibition) in assay [7] and in assay [8] were 38.7% (inactive) and 8.45% (inactive), respectively.

On to `C=CC[N+]1([C@H]2C[C@H]3[C@@H]4CC[C@H]5C[C@H](OC(C)=O)[C@@H](N6CCCCC6)C[C@]5(C)[C@H]4CC[C@]3(C)[C@H]2OC(=O)CC)CCCCC1`, for which the nuclear beta-catenin stimulation in assay [1] (at 10 µM) is -0.1% (inactive); in assay [1] (stimulation, at 2 µM), -2.6%. The insulin secretion stimulation in assay [2] is 1.45% (inactive). Besides, in assay [3], the viability decrease was 27.6% (inactive). Also, the tube area decrease in assay [4] is -8.7% (inactive). Further, the GLP1 secretion stimulation in assay [5] was 8.2% (inactive). The inhibition of viability in assay [6] was 32.5% (inactive). For the same molecule, the viability decrease (inhibition) was 23.4% (inactive) in assay [7] and -2.8% (inactive) in assay [8].

(Values after PubChem BioAssay.)
